The record followed here is PubChem BioAssay (EPA / NIEHS).

Several values for one entry are separate records, joined by “and”; a condition that tells them apart may be missing. Identical values can stand only once. The source holds several records for some structures; these can differ, active in one and inactive in another. Activity calls are given as the source filed them. Rule for the calls: active = hit-call score of the fitted dose curve at least 0.9, where 1 is the maximum; inactive = score below 0.9.

A word on the AC50: it is the concentration giving half of the maximal activity seen.

Read-out in the experiment: TIMP metallopeptidase inhibitor 1 (TIMP1), TIMP1 (gene 7076)
The experiment in a line: BSK_MyoF_TIMP1: BioMAP Diversity Plus: MyoF Assay for TIMP metallopeptidase inhibitor 1 (TIMP1) Biomarker Activity (AID 2284269). The conditions noted are these: primary human lung fibroblasts. As to the method: BSK_MyoF is a cell-based, multiplexed-readout assay that uses lung fibroblasts, […], with measurements taken at 24 hours after chemical dosing in a microplate: 96-well plate.BSK_MyoF_TIMP1 is an assay component measured in the BSK_MyoF assay. It measures TIMP-1 antibody related to regulation of gene expression using ELISA technology.Data from the assay component BSK_MyoF_TIMP1 was analyzed at the endpoint, BSK_MyoF_TIMP1, in the positive analysis fitting direction relative to DMSO as the negative control and baseline of activity. Using a type of binding reporter, gain or loss-of-signal activity can be used to understand protein changes. To generalize the intended target to other relatable targets, this assay endpoint is annotated to the 'protease' intended target family, where the subfamily is 'matrix metalloproteinase'.
The levels of cell surface (or secreted, indicated by the prefix "s") biomarker endpoints were measured by ELISA. Overt cytotoxicity to cells in confluent adherent cultures (all systems other than the BT system) was assessed by measuring total protein levels using sulforhodamine B (SRB) staining in parallel cultures at the time of biomarker measurements, indicated as SRB endpoints. For proliferation assays for adherent cell types, individual cell types are cultured at sub-confluence and relative cell numbers quantified by SRB staining at time points optimized for each system (48 h: 3C and CASM3C systems; 72 h: BT and HDF3CGF systems; 96 h: SAg system). SRB was performed by staining cells with 0.1% SRB after fixation with 10% TCA and reading wells at 560 nm.Viability and proliferation of PBMC (T cells) was quantified by Alamar Blue reduction for the SAg and BT systems. For PBMC viability (referred to as PBMC Cytotoxicity within the assay endpoint names), cells were plated (75,000/well in a 96-well plate) and then chemical samples added for 1 h before addition of activators, SEB and TSST-1 (20 ng/mL final concentration each). Cells were incubated for 90 h. Then, Alamar Blue (20 uL/well) (Invitrogen, Cat DAL1100) was added for 6 h, and the plates were read with a fluorescence microplate reader at 546/580 nm (excitation/emission). For PBMC proliferation, cells were plated and activated as above but incubated for only 16 h prior to addition of Alamar Blue. Plates were read after 6 h.
Consider `Cc1cc(C)c(O)c(C(C)(C)C)c1`, for which the half-maximal activity concentration (AC50) was 31.6 µM (active).
Regarding `OCC(O)CC(F)(F)C(F)(F)C(F)(F)C(F)(F)C(F)(F)C(F)(F)C(F)(F)C(F)(F)F` (stereo not given), the outcome was inactive.
The same measure, in the same setting: in the case of `C=CC(=O)OCCC(F)(F)C(F)(F)C(F)(F)C(F)(F)F` it was “inactive”; in that of `NC(O)(C(F)(F)F)C(F)(F)F`, “inactive”.
Turning to `NS(=O)(=O)C(F)(F)C(F)(F)C(F)(F)C(F)(F)C(F)(F)C(F)(F)F`, the result was inactive.
On the same count and under the same terms, then `COC(F)(C(F)F)C(F)(F)F` (stereo not given), with “inactive”; and `O=S(=O)(O)CCC(F)(F)C(F)(F)C(F)(F)C(F)(F)C(F)(F)C(F)(F)C(F)(F)C(F)(F)F`, with “inactive”.
The same measure, in the same setting: then `CN(C(=O)C(F)(F)C(F)(F)C(F)(F)F)[Si](C)(C)C`, with “inactive”.
As for `O=C(O)C(F)(F)OC(F)(F)C(F)(F)OC(F)(F)C(F)(F)OC(F)(F)F`, the AC50 is 6.35 µM (active) and the outcome was inactive.
Consider `CCOC(=O)CC(=O)C(F)(F)C(F)(F)F`, for which the result was inactive.
The same measure, in the same setting: then `NC(=O)C(F)(F)C(F)(F)C(F)(F)C(F)F`, with “inactive”; and `OCC(F)(F)C(F)(F)C(F)(F)C(F)(F)C(F)(F)C(F)(F)CO`, with “inactive”.
With `O=C(c1ccccc1)c1ccc(O)cc1O`, the outcome was inactive.
Regarding `O=C=NCc1cccc(CN=C=O)c1`, the outcome was inactive.
As for `O=C1C=CC(=O)N1c1ccc(Cc2ccc(N3C(=O)C=CC3=O)cc2)cc1`, the AC50 is 5.94 µM (active).
For `CCN(CCO)S(=O)(=O)C(F)(F)C(F)(F)C(F)(F)C(F)(F)C(F)(F)C(F)(F)C(F)(F)C(F)(F)F`, the concentration at half-maximal activity (AC50) is 30 µM (active) and the outcome was inactive.
Take `C=CC(=O)OCC(F)(F)C(F)(F)C(F)(F)COC(=O)C=C`: the AC50 is 16.9 µM (active) and 13.9 µM (active).
Take `C[Si](Cl)(Cl)CCC(F)(F)C(F)(F)C(F)(F)C(F)(F)C(F)(F)C(F)(F)F`: the result was inactive.
The same measure, in the same setting: in the case of `CNS(=O)(=O)C(F)(F)C(F)(F)C(F)(F)C(F)(F)C(F)(F)C(F)(F)C(F)(F)C(F)(F)F` it was “inactive”; in that of `FC(F)(F)C(F)(F)C(F)(F)C(F)(F)C(F)(F)C(F)(F)C(F)(F)CCI`, “inactive”; in that of `CCN(CC)c1ccc2c(c1)Oc1cc(N(CC)CC)ccc1C21OC(=O)c2ccccc21`, “inactive”.
Same read-out and setting: then `NC(=O)C(F)(F)C(F)(F)C(F)(F)C(F)(F)C(N)=O`, with “inactive”; and `O=C(O)C(F)(F)C(F)(F)C(F)(F)C(F)(F)C(F)(F)C(F)(F)C(F)F`, with “inactive”.
With `C=C(C)C(=O)OCC(F)(F)C(F)(F)C(F)(F)C(F)F`, the result was inactive.
On the same count and under the same terms, then `FC(F)(F)C(F)(F)C(F)(F)CC1CO1` (stereo not given), with “inactive”; and `O=C(Cl)C(F)(F)C(F)(F)C(F)(F)C(F)(F)C(F)(F)C(F)(F)F`, with “inactive”; and `O=C(O)CCC(F)(F)C(F)(F)C(F)(F)F`, with “inactive”.
`Cc1ccc(O)c(-n2nc3ccccc3n2)c1`: the result was inactive.
Same read-out and setting: in the case of `OCCCCC(F)(F)C(F)(F)C(F)(F)C(F)(F)F` it was “inactive”; in that of `Cc1cnccn1`, “inactive”; in that of `O=C(Cl)C(F)(F)C(F)(F)C(F)(F)C(F)(F)C(F)(F)C(F)(F)C(F)(F)F`, “inactive”.
Still for that read-out and setting: in the case of `CCN(CC)c1ccc(C=O)c(O)c1` it was “inactive”.
The same measure, in the same setting: in the case of `O=C1c2c(O)ccc(Nc3ccc(CCO)cc3)c2C(=O)c2c([N+](=O)[O-])ccc(O)c21` it was “inactive”.
Turning to `OCC(F)(F)C(F)(F)C(F)(F)CO`, the result was inactive.
On the same count and under the same terms, in the case of `O=C=Nc1cccc2c(N=C=O)cccc12` it was “inactive”; in that of `C=CC(=O)OCC(F)(F)C(F)(F)C(F)(F)C(F)(F)C(F)(F)C(F)(F)C(F)(F)C(F)F`, “inactive”.
Still for that read-out and setting: in the case of `O=S(=O)(OCC(F)(F)F)C(F)(F)C(F)(F)C(F)(F)C(F)(F)F` it was “inactive”; in that of `Nc1cc([N+](=O)[O-])cc(Cl)c1O`, “inactive”.
